Here are results for nine compounds from PubChem BioAssay.

The structures appear in SMILES notation. Activity calls are given as the source filed them.

Assay [1] is described as follows: optical density shifts of acrAB sulA E. coli – strain DRC41, OD650, 48 h, E. coli filamentation inducer project, primary screen (AID 1152).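 Further: E. coli MC1000 strain DRC41 lacking acrAB efflux pump and sulA.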 The settings on record: higher = more signal, called active from +8 up or from −8 down.
A short description of assay [2]: probe aLefty1 binding on compound microarray – biochemical, small-molecule microarray, 635/667 nm fluorescence, primary screen (AID 1153).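 Further: score merges spot fluorescence with signal-to-noise ratio from the scanned slide images.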 The settings on record: higher = more signal.
Assay [3] in a line: plasmodial surface anion channel blockers, osmotic lysis – cell-based, P. falciparum Indochina, OD700, 1 h, primary screen (AID 1154). The settings on record: P. falciparum Indochina infected RBC osmotic lysis, higher = more signal, called active from +8 up or from −8 down.
Assay [4] is described as follows: plasmodial surface anion channel blockers, osmotic lysis – cell-based, P. falciparum Indochina, OD700, 2 h, primary screen (AID 1155).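 Further: lysis reports solute entry through the parasite surface anion channel PSAC.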 To be noted: P. falciparum Indochina infected erythrocytes, higher = more signal, called active from +8 up or from −8 down.
Assay [5] is described as follows: changes in parasitized red cell lysis, either direction – P. falciparum Indochina, OD700, 3 h, PSAC antagonist project, primary screen (AID 1156). The settings on record: P. falciparum-infected erythrocytes, osmotic lysis, higher = more signal, called active from +8 up or from −8 down.
Assay [6] is described as follows: plasmodial surface anion channel blockers, osmotic lysis – cell-based, P. falciparum Indochina, OD700, 18 h, primary screen (AID 1157). The settings on record: P. falciparum Indochina infected erythrocytes, osmotic lysis OD700, 18 h; higher = more signal, called active from +8 up or from −8 down.
Assay [7] is described as follows: S6 kinase pathway phospho-S6 level changes – cell-based, A549, cytoblot, luminescence, serum-stimulated, primary screen (AID 1158).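 Further: serum-stimulated A549 lung adenocarcinoma cells; signal is phosphorylated S6 detected by cytoblot immunostaining with HRP secondary.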 To be noted: 5 h, higher = more signal.
Assay [8] addresses NADPH oxidase 2 (Homo sapiens) (UniProt P04839). Briefly: compounds shifting NOX2 Amplex Red fluorescence – cell-based, HEK293-NOX2, PMA-stimulated, NOX inhibitor project, primary screen (AID 1159). Further: test concentration not given here. The settings on record: 45 min, higher = more signal, called active from +8 up or from −8 down.
The target of assay [9] is NADPH oxidase 4 (Homo sapiens) (UniProt Q9NPH5). Put plainly: compounds shifting NOX4 Amplex Red fluorescence – cell-based, HEK293-NOX4, tetracycline-induced, NOX inhibitor project, primary screen (AID 1160). The settings on record: HEK293-NOX4, Amplex Red H2O2 fluorescence, 45 min; higher = more signal, called active from +8 up or from −8 down.
Assay [10] concerns the target NADPH oxidase 5 (Homo sapiens) (UniProt Q96PH1). Put plainly: compounds shifting NOX5 Amplex Red fluorescence – cell-based, HEK293-NOX5, NOX inhibitor project, primary screen (AID 1161). The settings on record: HEK293-NOX5, ionomycin, 45 min, higher = more signal.
The nature of assay [11]: compound effects on lung adenocarcinoma cell viability – A549, calcein-AM fluorescence, 48 h, basal, profiling panel (AID 1162). Further: test concentration not given here. To be noted: higher = more signal.
Assay [12] can be described thus: compound effects on differentiated 3T3-L1 adipocyte viability – cell-based, 3T3-L1 adipocytes, calcein-AM fluorescence, 48 h, basal, profiling panel (AID 1163). Further: test concentration not given here. The settings on record: 3T3-L1 adipocytes viability, higher = more signal.
A short description of assay [13]: compound effects on hepatocellular carcinoma cell viability – HepG2, calcein-AM fluorescence, 48 h, basal, profiling panel (AID 1164). Further: test concentration not given here. The settings on record: higher = more signal.
A short description of assay [14]: compound effects on multiple myeloma cell viability – MM1S, calcein-AM fluorescence, 48 h, basal, profiling panel (AID 1165).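 Further: viability of MM1S multiple myeloma cells under basal unstimulated conditions; test concentration not given here.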 To be noted: higher = more signal.
Assay [15] can be described thus: calcein-AM signal in unstimulated myeloma cells – cell-based, calcein-AM fluorescence, 48 h, PK04 Diversity Set, profiling panel (AID 1166).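 Further: cells grown under basal conditions without added stimulus; test concentration not given here.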 The settings on record: RPMI8226 myeloma viability, higher = more signal.
Assay [16] can be described thus: JC-1 mitochondrial signal, unstimulated HepG2 cells – cell-based, JC-1 fluorescence, 24 h, 100 nL compound, profiling panel (AID 1167). Further: test concentration not given here. To be noted: HepG2 mitochondrial potential, higher = more signal.
Assay [17] can be described thus: JC-1 mitochondrial signal, unstimulated adipocytes – cell-based, JC-1 fluorescence, 3T3-L1 adipocytes, 24 h, 100 nL compound, profiling panel (AID 1168). Further: test concentration not given here. To be noted: JC-1 mitochondrial fluorescence, higher = more signal, called active from +8 up or from −8 down.
Assay [18] can be described thus: JC-1 mitochondrial signal, unstimulated myeloma cells – cell-based, JC-1 fluorescence, RPMI8226, 24 h, 100 nL compound, profiling panel (AID 1169). Further: test concentration not given here. The settings on record: JC-1 mitochondrial potential fluorescence, higher = more signal.
The nature of assay [19]: JC-1 mitochondrial signal, unstimulated MM1S myeloma – cell-based, JC-1 fluorescence, 24 h, 100 nL compound, profiling panel (AID 1170). Further: test concentration not given here. The settings on record: MM1S mitochondrial potential, higher = more signal.
A short description of assay [20]: resazurin metabolic signal in A549 cells – cell-based, resazurin fluorescence, 24 h, PK04 Diversity Set, profiling panel (AID 1171). Further: test concentration not given here. To be noted: A549 viability, higher = more signal, called active from +8 up or from −8 down.

Sequence of NADPH oxidase 2 (Homo sapiens) (P04839 whole entry, looked up): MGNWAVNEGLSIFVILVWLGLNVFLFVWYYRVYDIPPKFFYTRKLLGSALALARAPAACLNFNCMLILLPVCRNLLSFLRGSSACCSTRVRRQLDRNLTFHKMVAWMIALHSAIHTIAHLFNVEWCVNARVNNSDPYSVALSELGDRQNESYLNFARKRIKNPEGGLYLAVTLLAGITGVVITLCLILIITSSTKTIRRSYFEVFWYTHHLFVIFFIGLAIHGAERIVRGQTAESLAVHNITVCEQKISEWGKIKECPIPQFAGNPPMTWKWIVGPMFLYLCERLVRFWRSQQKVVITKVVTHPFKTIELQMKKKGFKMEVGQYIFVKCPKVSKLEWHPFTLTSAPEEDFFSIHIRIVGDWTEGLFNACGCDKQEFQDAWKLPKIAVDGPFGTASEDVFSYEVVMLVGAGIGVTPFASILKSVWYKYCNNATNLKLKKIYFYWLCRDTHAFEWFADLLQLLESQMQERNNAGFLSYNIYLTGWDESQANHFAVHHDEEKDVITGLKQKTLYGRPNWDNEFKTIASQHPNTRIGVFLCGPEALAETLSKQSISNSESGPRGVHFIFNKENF
Sequence of NADPH oxidase 5 (Homo sapiens) (Q96PH1 whole entry, looked up): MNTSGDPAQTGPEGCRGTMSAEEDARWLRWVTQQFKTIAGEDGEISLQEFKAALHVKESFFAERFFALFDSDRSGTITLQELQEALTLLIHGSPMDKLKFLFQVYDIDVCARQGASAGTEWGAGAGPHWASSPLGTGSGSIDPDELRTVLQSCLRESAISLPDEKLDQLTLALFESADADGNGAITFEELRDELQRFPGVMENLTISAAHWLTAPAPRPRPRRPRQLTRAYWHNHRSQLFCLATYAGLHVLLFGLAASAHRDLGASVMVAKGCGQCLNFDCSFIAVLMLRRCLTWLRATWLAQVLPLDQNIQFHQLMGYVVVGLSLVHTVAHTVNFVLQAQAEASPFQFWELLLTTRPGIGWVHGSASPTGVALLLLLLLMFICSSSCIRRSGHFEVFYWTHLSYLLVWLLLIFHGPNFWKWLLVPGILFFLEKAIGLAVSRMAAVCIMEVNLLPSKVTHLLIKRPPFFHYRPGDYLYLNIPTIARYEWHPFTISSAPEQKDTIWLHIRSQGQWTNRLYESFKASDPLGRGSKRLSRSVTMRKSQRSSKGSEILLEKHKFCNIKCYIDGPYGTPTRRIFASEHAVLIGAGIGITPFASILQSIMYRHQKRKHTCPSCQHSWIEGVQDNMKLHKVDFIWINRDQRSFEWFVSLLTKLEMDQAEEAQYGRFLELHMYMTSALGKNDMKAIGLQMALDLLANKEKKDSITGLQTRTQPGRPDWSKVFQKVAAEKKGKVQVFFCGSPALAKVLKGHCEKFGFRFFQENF
Sequence of NADPH oxidase 4 (Homo sapiens) (Q9NPH5 whole entry, looked up): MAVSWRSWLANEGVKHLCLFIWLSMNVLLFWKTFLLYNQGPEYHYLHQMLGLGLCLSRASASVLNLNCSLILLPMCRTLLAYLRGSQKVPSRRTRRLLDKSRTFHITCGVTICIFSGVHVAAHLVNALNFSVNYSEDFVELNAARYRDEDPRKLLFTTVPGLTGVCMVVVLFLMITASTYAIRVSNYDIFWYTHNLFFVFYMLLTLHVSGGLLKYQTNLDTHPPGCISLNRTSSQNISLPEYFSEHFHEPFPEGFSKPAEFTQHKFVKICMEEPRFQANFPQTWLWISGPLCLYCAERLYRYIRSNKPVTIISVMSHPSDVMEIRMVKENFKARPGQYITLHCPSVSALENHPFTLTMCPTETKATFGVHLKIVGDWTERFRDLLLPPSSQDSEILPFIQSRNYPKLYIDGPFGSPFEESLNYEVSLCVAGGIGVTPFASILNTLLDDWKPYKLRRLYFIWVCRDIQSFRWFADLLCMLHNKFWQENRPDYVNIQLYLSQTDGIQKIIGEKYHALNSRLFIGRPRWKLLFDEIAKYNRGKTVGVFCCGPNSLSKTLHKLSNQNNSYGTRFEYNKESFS

On to `CC1(C)[C@@H]2CC(C(O)C3C=CC4C(=O)N(Cc5ccccc5)C(=O)C4N3n3cnnc3)=C[C@H]1C2` (stereo not given in full), for which the z-score in assay [1] is -0.316 (inactive); in assay [3] it was 1.31 (inactive); in assay [4], 1.24 (inactive); in assay [5], 0.313 (inactive); in assay [6] it was 0.927 (inactive); in [7], -0.688. The z-score was -0.14 (inactive) in [8]; 0.741 (inactive) in assay [9]; 0.273 in assay [10]; -0.868 in assay [11]; -0.622 in [12]; 0.0607 in assay [13]. Moreover, the z-score in assay [14] is -0.0282; in assay [15] it was 0.346; in assay [16], -0.237; in assay [17], 0.352 (inactive); in [18], -0.124; in assay [19], -0.649. The z-score in assay [20] is 1.18 (inactive). In assay [2], this compound returned a composite z-score of 0.0451.

For the compound `C=C(CCCC)/C(=C/C[C@H](OC(=O)c1ccncc1)c1ccccc1OCCO)c1cnc2ccccc2c1`, the z-score in assay [1] is -0.244 (inactive); in assay [3], 23.7 (active); in [4] it was 4.64 (inactive); in assay [5], 1.08 (inactive); in [6], 1.02 (inactive); in assay [7], 0.0376. Also, the z-score in assay [8] was -1.22 (inactive); in assay [9], -0.281 (inactive); in [10] it was -1.45; in assay [11] it was 0.0262; in [12], 0.091; in [13], 0.0722. Further, the z-score in [14] is -3.3; in [15] it was -2.97; in [16], 0.943; in assay [17] it was -0.424 (inactive); in [18], -0.716; in assay [19], -0.705. In assay [20], the z-score is 0.89 (inactive). The compound further registered a composite z-score in assay [2] of 0.11.

Consider `CCOC(=O)C[C@H]1[C@H](OC(=O)c2ccc(C(=O)c3ccccc3)cc2)[C@@H](NC(=O)CC(C)C)c2cc(OCCCO)ccc2N1C(=O)c1ccc2ccccc2n1`, for which the z-score in assay [1] is 1.66 (inactive); in [3], 3.64 (inactive); in assay [4], 0.582 (inactive); in [5] it was 0.0206 (inactive); in [6] it was -0.135 (inactive); in [7] it was 0.276. The z-score is -1.46 (inactive) in assay [8]; 0.892 (inactive) in assay [9]; 0.97 in assay [10]; 0.713 in assay [11]; -0.177 in assay [12]; 0.592 in assay [13]. Besides, the z-score in [14] was 0.143; in assay [15] it was 0.263; in assay [16], 2.53; in assay [17] it was 1.59 (inactive); in assay [18], 0.944; in assay [19] it was -0.67. Besides, the z-score in assay [20] was 0.59 (inactive). Besides, the composite z-score in assay [2] was -0.0518.

`CC1(C)[C@@H]2CC(C(O)C3C=CC4C(=O)N(c5ccccc5)C(=O)C4N3Nc3ccc([N+](=O)[O-])cc3)=C[C@H]1C2` (stereo not given in full): the z-score was -1.03 (inactive) in assay [1]; 14.3 (active) in assay [3]; 2.98 (inactive) in [4]; 2.92 (inactive) in [5]; 1.56 (inactive) in assay [6]; -0.539 in assay [7]. In addition, the z-score is -0.0932 (inactive) in assay [8]; -1.02 (inactive) in assay [9]; -2.02 in assay [10]; -0.0923 in assay [11]; -0.484 in assay [12]; -0.0345 in [13]. The z-score was 0.114 in [14]; 0.287 in [15]; -1.41 in assay [16]; -2.48 (inactive) in assay [17]; 0.428 in assay [18]; -1.09 in assay [19]. Besides, in assay [20], the z-score was 0.539 (inactive). The composite z-score in assay [2] was 0.404.

In the case of `O=C1O[C@@H](c2ccccc2)[C@@H](c2ccccc2)N2[C@@H](c3ccccc3OCCO)[C@]3(C(=O)Nc4ccccc43)[C@@H](C(=O)Nc3nc4ccccc4s3)[C@H]12`, the z-score was 0.533 (inactive) in [1]; 2.02 (inactive) in assay [3]; 1.59 (inactive) in assay [4]; 0.0197 (inactive) in assay [5]; -1.52 (inactive) in [6]; 1.53 in [7]. The z-score in assay [8] is 0.188 (inactive); in assay [9], -0.547 (inactive); in assay [10] it was -1.6; in assay [11] it was -2.12; in assay [12], 1.18; in [13] it was -1.98. The z-score in [14] is -3.17; in [15], -4.44; in assay [16] it was -2.85; in assay [17], 3.87 (inactive); in assay [18], -1.3; in assay [19], -1.54. For the same compound, the z-score in assay [20] is -1.52 (inactive). Also, the composite z-score in assay [2] was determined as 1.14.

For `O=C(NCCN1CCOCC1)[C@@H]1c2ccccc2C(=O)N(C2CCCCC2)[C@H]1c1ccc(CO)cc1`, the z-score in assay [1] is -0.306 (inactive); in assay [3], 3.9 (inactive); in assay [4] it was 1.22 (inactive); in assay [5], 1 (inactive); in [6] it was 0.403 (inactive); in assay [7] it was 0.227. Besides, the z-score in [8] was 0.822 (inactive); in assay [9], 1.3 (inactive); in assay [10], 0.579; in assay [11], 1.37; in [12], 1.19; in assay [13], 2.16. Further, the z-score in assay [14] was -0.165; in assay [15], -1.03; in assay [16] it was 3.08; in assay [17] it was -0.0789 (inactive); in assay [18] it was 0.0842; in assay [19], 0.146. For the same compound, the z-score in assay [20] was 1.17 (inactive). In assay [2], this compound had a composite z-score of -0.007.

`COC(=O)[C@@]1(Cc2ccc(OC)cc2)[C@H]2c3cc(C(=O)N(C)C)n(CCc4ccccn4)c3C[C@H]2CN1C(=O)c1ccccc1`: the z-score in assay [1] was -1.83 (inactive); in assay [3], 3.81 (inactive); in assay [4], 1.77 (inactive); in assay [5] it was 1.01 (inactive); in assay [6], 1.58 (inactive); in assay [7] it was -0.334. Further, the z-score is 0.63 (inactive) in assay [8]; -0.925 (inactive) in assay [9]; -1.04 in assay [10]; -0.982 in [11]; -0.812 in assay [12]; -0.173 in assay [13]. The z-score was -1.19 in assay [14]; -2.59 in assay [15]; -0.0203 in assay [16]; -1.04 (inactive) in assay [17]; -0.772 in [18]; -1.35 in assay [19]. Also, the z-score in assay [20] was -0.735 (inactive). The composite z-score in [2] worked out at 1.64.

`C=CC(=C)[C@H]1Oc2ccccc2S(=O)(=O)N2CCC[C@@H]12`: the z-score in assay [1] is -0.829 (inactive); in [3], 4.63 (inactive); in assay [4], 0.751 (inactive); in assay [5], -0.309 (inactive); in assay [6], 0.01 (inactive); in [7] it was 0.0928. Moreover, the z-score in [8] is -0.0944 (inactive); in [9], -1.04 (inactive); in [10] it was -1.38; in assay [11] it was 0.159; in [12], 0.0997; in [13] it was -1.23. In addition, the z-score in assay [14] is -0.391; in assay [15] it was -1.64; in assay [16], -0.708; in [17] it was -0.0333 (inactive); in assay [18], -0.295; in [19], 0.941. For the same compound, the z-score in assay [20] was 0.0255 (inactive). In [2], the composite z-score amounted to 0.131.

In the case of `C=C[C@@H](COC(=O)OC(C)(C)C)N(Cc1ccc(OC)cc1)S(=O)(=O)c1ccc(Br)cc1`, the z-score in assay [1] is -1.13 (inactive); in [3], 1.4 (inactive); in [4] it was -0.0352 (inactive); in assay [5] it was -0.856 (inactive); in assay [6] it was -0.0871 (inactive); in [7], -0.273. Further, the z-score in [8] is -0.348 (inactive); in assay [9] it was 0.525 (inactive); in [10], -1.28; in assay [11], 1.39; in assay [12], 0.332; in assay [13] it was -0.002. Besides, the z-score in assay [14] is -3.08; in assay [15], -1.36; in [16], -0.997; in assay [17], -0.239 (inactive); in [18], -0.525; in assay [19] it was 0.101. The z-score in assay [20] was 1.74 (inactive). The composite z-score in [2] was -0.0094.
